Nrf2 block: Nrf2 pathway inhibition | A549 ARE-Fluc reporter, luciferase luminescence, 18-24 h | Potency, µM (top dose mostly 46 µM), most hits filed as inhibitors | 360,000 compounds, 2.1% hits | AID 504444; also: nearly all actives have a fitted effect of over 60% in size
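Two sequential reads on A549 ARE_Fluc cells exposed to compound for 18-24 h: a CellTiter-Fluor fluorescence read for viability, then a luciferase luminescence read for Nrf2/ARE activity.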
ATXN2 expr inh: ATXN2 expression inhibition; Potency, µM (series often up to 57 µM), usual class: inhibitors; 360,000 compounds, 0.72% hits; HEK-293 ATXN2-luciferase reporter, luminescence, 24 h; AID 1745845; also: nearly all actives have a fitted effect of over 55% in size
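qHTS (up to 57 uM final) was run with 24 h compound exposure of reporter cells at 37 °C. Each well was multiplexed: SteadyGlo luminescence measured ATXN2-luciferase expression after a fluorogenic Gly-Phe-AFC viability readout (25 uM final).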
HepG2 tox: counter-screen for TGF-b inhibitors: cytotoxicity in HepG2 cells. HepG2 CAGA-GFP viability, ATP luminescence, 18 h. Potency, µM (highest dose often 46.1 µM), usual class: cytotoxic. 410,000 compounds, 0.76% hits. AID 588856
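CellTiter-Glo luminescence gave cytotoxicity after 18 hours at 37 degrees C. The cells were HepG2 CAGA-GFP in 1% FBS DMEM, stimulated with 500 pg/mL TGF-beta after compound addition. %Activity was normalised to no-cell wells (complete cell-killing) and DMSO (no toxicity), and curves were fitted and classified.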
A549 viability: A549 cytotoxicity, counter-screen for Nrf2 inhibitors | A549 ARE-Fluc cells, CellTiter-Fluor viability, 18-24 h | 390,000 compounds, 0.16% hits | Potency, µM (series often up to 46 µM), actives largely listed as inhibitors | AID 504648
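Cytotoxicity counterscreen: CellTiter-Fluor fluorescence was measured in A549 ARE_Fluc cells after 18-24 h of compound exposure in a concentration series. The subsequent BugLite luminescent read reports ARE-luciferase activity.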
ATXN viability: cell viability loss in ATXN counter-screen; S2 cells (HEK-293 line with an ATXN2-luciferase reporter) viability, CellTiter-Fluor protease fluorescence, 24 h; Potency, µM (top dose mostly 56.7 µM), usual class: cytotoxic; 400,000 compounds, 0.49% hits; AID 651635; also: nearly all actives have a fitted effect of over 40% in size
TGFb inhibitor: TGF-b pathway inhibition | HepG2 CAGA-GFP TGF-b/SMAD3 reporter, GFP fluorescence, 18 h; TGF-beta stimulated, 500 pg/mL final | AID 588855 | 410,000 compounds, 1.2% hits | Potency, µM (doses to about 46.1 µM), actives largely listed as inhibitors; also: nearly all actives have a fitted effect of over 65% in size
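HEPG2 CAGA-GFP, 1000 cells/well; 2 h settle, 37 C; cpd via pin tool; TGF-b 500 pg/mL final; 18 h, 37 C; GFP imaging ex488/em500-530; %Activity normalised to -TGF-b and +DMSO controls; CRC fit, curve class.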
Hits are given with their value; 0 = inactive; ? = inconclusive; - = not tested or not shown; ! = not confirmed by another sample. In the library only some 3.8% were active in any assay of this set; here they are far more common. Calls follow the shape of the dose curve; as a rule, active = well fitted curve in the direction sought with a large enough effect; inconclusive = small, poorly fitted or top-dose-only effect, or another doubt; inactive = no such curve, though single readings can be large; an effect the other way counts as inactive or inconclusive.

SMILES | Nrf2 block | ATXN2 expr inh | HepG2 tox | A549 viability | ATXN viability | TGFb inhibitor
C/C(=N/Nc1nc(-c2ccccc2F)nc2ccccc12)c1ccccc1O | ? | - | 0 | 0 | 0 | 12.6µM
COc1ccccc1OCC(=O)Nc1cc(S(=O)(=O)N2CCOCC2)ccc1N1CCCCC1 | ? | 0 | 0 | 0 | 0 | 0
Cc1ccc(OCCOC(=O)c2cc(S(=O)(=O)N3CCCCC3)ccc2N2CCOCC2)cc1 | 11.6µM | 0 | 0 | 0 | ? | ?
COc1ccc(C(=O)N2CCN(c3ccccc3)CC2)cc1S(=O)(=O)N1CCCC1 | 0 | 0 | 0 | 0 | 0 | 0
COc1ccc(N=C2C(=S)N(c3ccc(OC)cc3)C(=NS(=O)(=O)c3ccccc3)N2c2ccccc2)cc1 | ? | 0 | 0 | 0 | ? | 0
O=C(CN1CCOCC1)Nc1ccc([N+](=O)[O-])cc1 | 0 | - | 0 | 0 | 0 | 0
O=C(c1ccc2c(c1)N(Cc1ccc(F)cc1)CCS2)N1CCN(c2ccccc2)CC1 | 21µM | 0 | 0 | ? | ? | ?
CCCCCC(=O)O[C@]1(C(C)=O)CC[C@H]2[C@@H]3CCC4=CC(=O)CC[C@]4(C)[C@H]3CC[C@@]21C | 21µM | 28µM! | 0 | ? | 35µM! | ?
C[C@@H](CN1C2=NC[C@H](Cc3ccc(O)cc3)N2C[C@H]1Cc1ccc(O)cc1)NC(=O)CCC1CCCCC1 | 0 | 0 | 0 | 0 | 0 | 0
O=C(Nc1ccc(SC(F)F)cc1)c1cc(-c2ccc3c(c2)OCCO3)on1 | 0 | 0 | 0 | 0 | 0 | ?
O=C(C1=C[C@@H](c2ccc(C(F)(F)F)cc2)C[C@@H](OCCCCO)O1)N1CCN(Cc2ccc3c(c2)OCO3)CC1 | ? | 0 | 0 | 0 | ? | 0
CN(C)c1ccc(/C=C/C=C2/SC(=S)N(c3ccccc3)C2=O)cc1 | 0 | 0 | 0 | ? | 16µM | 0
O=S(=O)(c1ccc(-c2csc(Nc3ccc(F)cc3)n2)cc1)N1CCCC1 | 18.4µM | 0 | 0 | 0 | 0 | ?
CC(C)C(=O)Nc1ccc(C(=O)N/N=C/c2cc(Br)cc(Br)c2O)cc1 | ? | ? | 0 | ? | - | ?
Cc1ccc(NC(=S)N2CCC(N(C)CC3CCCO3)CC2)cc1 (stereo not drawn) | 0 | 0 | 0 | 0 | 0 | 0
O=c1[nH]cnc2c1ncn2[C@H]1C[C@H](O)[C@@H](CO)O1 | 0 | - | 0 | 0 | - | 0
Cc1ccc(OCCn2c(=S)[nH]c3ccccc32)c(C(C)C)c1 | 0 | 0 | 0 | 0 | ? | 16µM
CCC1(CC)NC(=O)N(CC(=O)OC(C)C(=O)Nc2cc([N+](=O)[O-])ccc2OC)C1=O (stereo not drawn) | 0 | 0 | 0 | 0 | 0 | ?
CN(C(=O)c1ccc(NC(=O)Cc2ccc(NC(=O)C3CCCN(C(=O)CCc4ccccc4)C3)cc2)cc1)C1CCCC1 (stereo not drawn) | 23µM | 0 | 0 | 0 | ? | 0
Cc1cccc(N2CCN(S(=O)(=O)c3ccc4c(c3)NC(=O)CO4)CC2)c1C | 0 | 0 | 0 | 0 | 0 | ?
CCOc1cc(C2c3c(-c4ccccc4O)n[nH]c3C(=O)N2CCc2ccccc2)ccc1O (stereo not drawn) | 0 | - | 0 | 0 | - | ?
Cc1nn(-c2ccccc2)c(Cl)c1CN(C(=O)CCl)c1cccc2ccccc12 | 0 | ? | 0 | 0 | 28.2µM | ?
COc1ccc(C(C)=O)cc1CC1(C)C(=O)Nc2ccc(-c3cccc(C(F)(F)F)c3)cc21 (stereo not drawn) | - | ? | 0 | - | 0 | 16µM
CCOc1ccc(S(=O)(=O)NC2CCCCC2C)cc1 (stereo not drawn) | 0 | 0 | 0 | 0 | 0 | 0
O=C(NNC(=O)C12CC3CC(CC(C3)C1)C2)c1ccccn1 | 21µM | ? | 0 | ? | ? | ?
CCCCN(CCCC)S(=O)(=O)c1ccc(NC(=O)c2c(-c3ccccc3)noc2C)cc1 | 0 | 0 | 0 | 0 | 0 | ?
Cn1c(=O)n(Cc2ccccc2)c(=O)c2c1nc1n2CCCN1CCc1ccccc1 | 29µM | 0 | 0 | 0 | 0 | 0
CCc1ccccc1NC(=O)CN1C(=O)CCSc2ccc(S(=O)(=O)N3CCCC3)cc21 | - | - | 0 | 0 | - | 0
